# Data taken from PubChem BioAssay (NCATS).
# Records with an inconclusive call do not appear. Where a call stands in place of a potency, no number is given. Unmarked numbers belong to inactive results. Activity calls are given as the source filed them. Calls follow the shape of the dose curve; as a rule, active = well fitted curve in the direction sought with a large enough effect; inconclusive = small, poorly fitted or top-dose-only effect, or another doubt; inactive = no such curve, though single readings can be large; an effect the other way counts as inactive or inconclusive.
# How the values were obtained:
# Hek293T = assay: Primary qHTS to identify gynecologic anti-cancer compounds using libraries of approved drugs and bioactive compounds (AID 1345084); conditions: Gynecologic cancer cell panel viability, ATPlite luminescence, 48 h, control line for the selectivity index; series mostly up to 57.5 µM; also: nearly all actives have a fitted effect of over 55% in size
# Procedure, shortened: (§1)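 Luminescence from the ATPlite ATP-monitoring reagent indicates viable cell number; lower signal means cytotoxicity. Cells received compound 16 h after seeding and were exposed for 48 h across five concentrations.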
# JEG-3 = assay: as above; conditions: Gynecologic cancer cell panel viability, ATPlite luminescence, 48 h; series mostly up to 57.5 µM
# Procedure, shortened: as §1
# OV90 = assay: as above; conditions: Gynecologic cancer cell panel viability, ATPlite luminescence, 48 h; series mostly up to 57.5 µM
# Procedure, shortened: as §1
# PA-1 = assay: as above; conditions: Gynecologic cancer cell panel viability, ATPlite luminescence, 48 h; series mostly up to 57.5 µM
# Procedure, shortened: as §1
# SKOV3 = assay: as above; conditions: Gynecologic cancer cell panel viability, ATPlite luminescence, 48 h; series mostly up to 57.5 µM
# Procedure, shortened: as §1
# Tov-21-G = assay: as above; conditions: Gynecologic cancer cell panel viability, ATPlite luminescence, 48 h; series mostly up to 57.5 µM
# Procedure, shortened: as §1
# Tov112D = assay: as above; conditions: Gynecologic cancer cell panel viability, ATPlite luminescence, 48 h; series mostly up to 57.5 µM
# Procedure, shortened: as §1
# [1] = Drug repurposing screens with cells derived from glioblastoma tumor samples (AID 1345199); conditions: GBM patient neurospheres viability, ATP luminescence, 48 h; also: nearly all actives have a fitted effect of over 40% in size; also: potency is read from the fitted curve at half-maximal effect
# Procedure, shortened: (§2)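 Primary testing used CD133+ neurospheres from four GBM patients, seven concentrations, 48 h exposure and ATP-based viability; confirmation added three slower-growing patient lines.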
# astro = assay: as above; conditions: viability, ATP luminescence, 48 h; series mostly up to 45.9 µM
# Procedure, shortened: as §2
# [2] = at 45.9 µM (top of the series), tumour line B
# [3] = at 45.9 µM (top of the series), tumour line D
# [4] = at 46.1 µM (top of the series), tumour line C
# [5] = at 46 µM (top of the series), tumour line A
# [6] = at 20 µM (top of the series), tumour line C
structure (smiles),measurement,setting,value
NC(=O)C1(N2CCCCC2)CCN(CCCC(=O)c2ccc(F)cc2)CC1,Potency,Hek293T,inactive
same,Potency,JEG-3,inactive
same,Potency,OV90,inactive
same,Potency,PA-1,inactive
same,Potency,SKOV3,inactive
same,Potency,Tov-21-G,inactive
same,Potency,Tov112D,inactive
same,"activity, negative = cell killing",[1]; [2],-7.35%
same,"activity, negative = cell killing",[1]; [3],-28%
same,Potency,[1]; tumour line A,10 µM (active)
C#C[C@]1(O)CC[C@H]2[C@@H]3CCc4cc(OC)ccc4[C@H]3CC[C@@]21C,Potency,Hek293T,inactive
same,Potency,JEG-3,inactive
same,Potency,OV90,inactive
same,Potency,PA-1,inactive
same,Potency,SKOV3,inactive
same,Potency,Tov-21-G,inactive
same,Potency,Tov112D,inactive
same,"activity, negative = cell killing",[1]; [2],-27.2%
same,"activity, negative = cell killing",[1]; [4],-5.96%
same,Potency,[1]; tumour line A,39.8 µM (active)
CCCCOC(=O)CC(CC(=O)OCCCC)(OC(C)=O)C(=O)OCCCC,Potency,Hek293T,inactive
same,Potency,JEG-3,inactive
same,Potency,OV90,inactive
same,Potency,PA-1,inactive
same,Potency,SKOV3,inactive
same,Potency,Tov-21-G,inactive
same,Potency,Tov112D,inactive
same,"activity, negative = cell killing",[1]; [2],-5.84%
same,"activity, negative = cell killing",[1]; [3],-7.23%
same,"activity, negative = cell killing",[1]; [4],-12.4%
N=C(N)N1CCc2ccccc2C1,"activity change, negative = cytotoxicity",Hek293T,5.39% [at 6.55 µM]
same,"activity change, negative = cytotoxicity",JEG-3,-0.277% [at 6.55 µM]
same,"activity change, negative = cytotoxicity",OV90,0.455% [at 6.55 µM]
same,"activity change, negative = cytotoxicity",PA-1,-0.819% [at 6.55 µM]
same,"activity change, negative = cytotoxicity",SKOV3,-11.6% [at 6.55 µM]
same,"activity change, negative = cytotoxicity",Tov-21-G,-1.06% [at 6.55 µM]
same,"activity change, negative = cytotoxicity",Tov112D,-0.978% [at 6.55 µM]
same,"activity, negative = cell killing",[1]; [2],-7.25%
same,"activity, negative = cell killing",[1]; [3],0.46%
same,"activity, negative = cell killing",[1]; [5],-7.22%
same,"activity, negative = cell killing",[1]; [4],-18.5%
CCN1CCN(C(=O)N[C@@H](C(=O)N[C@@H]2C(=O)N3C(C(=O)O)=C(CSc4nnnn4C)CS[C@H]23)c2ccc(O)cc2)C(=O)C1=O,Potency,Hek293T,inactive
same,Potency,JEG-3,inactive
same,Potency,OV90,inactive
same,Potency,PA-1,inactive
same,Potency,SKOV3,inactive
same,Potency,Tov-21-G,inactive
same,Potency,Tov112D,inactive
same,"activity, negative = cell killing",[1]; [2],-8.4%
same,"activity, negative = cell killing",[1]; [3],9.51%
same,"activity, negative = cell killing",[1]; [5],-15%
same,"activity, negative = cell killing",[1]; [4],0.963%
CN(CCCN1c2ccccc2CCc2ccccc21)CC(=O)c1ccc(Cl)cc1,Potency,Hek293T,inactive
same,Potency,JEG-3,inactive
same,Potency,OV90,inactive
same,Potency,PA-1,inactive
same,Potency,SKOV3,inactive
same,Potency,Tov-21-G,inactive
same,Potency,Tov112D,inactive
CC(C)Nc1cccnc1N1CCN(C(=O)c2cc3cc(NS(C)(=O)=O)ccc3[nH]2)CC1,Potency,Hek293T,inactive
same,Potency,JEG-3,inactive
same,Potency,OV90,inactive
same,Potency,PA-1,inactive
same,Potency,SKOV3,inactive
same,Potency,Tov-21-G,inactive
same,Potency,Tov112D,inactive
same,"activity, negative = cell killing",[1]; [2],-14.1%
same,"activity, negative = cell killing",[1]; [3],0.603%
FC(F)(F)C(F)(F)C(F)(F)C(F)(F)C(F)(F)C(F)(F)C(F)(F)C(F)(F)Br,Potency,Hek293T,inactive
same,Potency,JEG-3,inactive
same,Potency,OV90,inactive
same,Potency,PA-1,inactive
same,Potency,SKOV3,inactive
same,Potency,Tov-21-G,inactive
same,Potency,Tov112D,inactive
same,"activity, negative = cell killing",[1]; [2],-8.68%
same,"activity, negative = cell killing",[1]; [3],-7.68%
same,"activity, negative = cell killing",[1]; [5],-17.2%
same,"activity, negative = cell killing",[1]; [4],5.77%
C=C[C@@]1(C)CC(=O)[C@]2(O)[C@@]3(C)[C@@H](O)CCC(C)(C)[C@@H]3[C@H](O)[C@H](OC(C)=O)[C@@]2(C)O1,Potency,Hek293T,inactive
same,Potency,JEG-3,inactive
same,Potency,OV90,inactive
same,Potency,PA-1,inactive
same,Potency,SKOV3,inactive
same,Potency,Tov-21-G,inactive
same,Potency,Tov112D,inactive
same,"activity, negative = cell killing",[1]; [2],7.18%
same,"activity, negative = cell killing",[1]; [4],-36.3%
O=C1C(=O)c2ccccc2C(O)=C1C1CCC(c2ccc(Cl)cc2)CC1 (configuration not stated),Potency,Hek293T,inactive
same,Potency,JEG-3,inactive
same,Potency,OV90,inactive
same,Potency,PA-1,inactive
same,Potency,SKOV3,inactive
same,Potency,Tov-21-G,inactive
same,Potency,Tov112D,inactive
same,"activity, negative = cell killing",[1]; [6],-16.4%
same,Potency,[1]; tumour line A,14.1 µM (active)
same,Potency,[1]; tumour line D,8.91 µM (active)
CCCCCCCCCCCCCCC[C@H](O)[C@@H](N)CO,Potency,Hek293T,inactive
same,Potency,JEG-3,inactive
same,Potency,OV90,inactive
same,Potency,PA-1,inactive
same,Potency,SKOV3,inactive
same,Potency,Tov-21-G,inactive
same,Potency,Tov112D,inactive
Cc1c[nH]c2ccccc12,Potency,Hek293T,inactive
same,Potency,JEG-3,inactive
same,Potency,OV90,inactive
same,Potency,PA-1,inactive
same,Potency,SKOV3,inactive
same,Potency,Tov-21-G,inactive
same,Potency,Tov112D,inactive
same,"activity, negative = cell killing",[1]; [2],-3.32%
same,"activity, negative = cell killing",[1]; [3],-13.8%
same,"activity, negative = cell killing",[1]; [4],-16.3%
CCN[C@@H]1C[C@H](N)[C@@H](OC2OC(CN)=CCC2N)[C@H](O)[C@H]1O[C@H]1OC[C@](C)(O)[C@H](NC)[C@H]1O (some centres not stated),"activity change, negative = cytotoxicity",Hek293T,3.5% [at 0.462 µM]
same,"activity change, negative = cytotoxicity",JEG-3,13.2% [at 0.462 µM]
same,"activity change, negative = cytotoxicity",OV90,-4.98% [at 0.462 µM]
same,"activity change, negative = cytotoxicity",PA-1,0.807% [at 0.462 µM]
same,"activity change, negative = cytotoxicity",SKOV3,-8.65% [at 0.462 µM]
same,"activity change, negative = cytotoxicity",Tov-21-G,7.74% [at 0.462 µM]
same,"activity change, negative = cytotoxicity",Tov112D,-3.87% [at 0.462 µM]
same,"activity, negative = cell killing",[1]; [2],-4.35%
same,"activity, negative = cell killing",[1]; [3],14.1%
same,"activity, negative = cell killing",[1]; [5],-22.3%
same,"activity, negative = cell killing",[1]; [4],-13.2%
CCOC(=O)[C@H](CCc1ccccc1)N[C@@H](C)C(=O)N1[C@H](C(=O)O)C[C@@H]2CCC[C@@H]21,Potency,Hek293T,inactive
same,Potency,JEG-3,inactive
same,Potency,OV90,inactive
same,Potency,PA-1,inactive
same,Potency,SKOV3,inactive
same,Potency,Tov-21-G,inactive
same,Potency,Tov112D,inactive
same,"activity, negative = cell killing",[1]; [2],-17.1%
same,"activity, negative = cell killing",[1]; [3],6.01%
same,"activity, negative = cell killing",[1]; [4],-13.2%
COc1ccc(CCN(C)CCCN2CCc3cc(OC)c(OC)cc3CC2=O)cc1OC,Potency,Hek293T,inactive
same,Potency,JEG-3,inactive
same,Potency,OV90,inactive
same,Potency,PA-1,inactive
same,Potency,SKOV3,inactive
same,Potency,Tov-21-G,inactive
same,Potency,Tov112D,inactive
same,"activity, negative = cell killing",[1]; [2],-2.1%
same,"activity, negative = cell killing",[1]; [3],-12.6%
same,"activity, negative = cell killing",[1]; [4],-18%
same,Potency,[1]; tumour line A,28.2 µM (active)
CCc1ccc(C(=O)C(C)CN2CCCCC2)cc1 (configuration not stated),Potency,Hek293T,inactive
same,Potency,JEG-3,inactive
same,Potency,OV90,inactive
same,Potency,PA-1,inactive
same,Potency,SKOV3,inactive
same,Potency,Tov-21-G,inactive
same,Potency,Tov112D,inactive
same,"activity, negative = cell killing",[1]; [2],-6.35%
same,"activity, negative = cell killing",[1]; [3],-22.1%
same,"activity, negative = cell killing",[1]; [4],-19%
same,Potency,[1]; tumour line A,17.8 µM (active)
O=C(O)CCC(=O)Nc1ccc(S(=O)(=O)Nc2nccs2)cc1,Potency,Hek293T,inactive
same,Potency,JEG-3,inactive
same,Potency,OV90,inactive
same,Potency,PA-1,inactive
same,Potency,SKOV3,inactive
same,Potency,Tov-21-G,inactive
same,Potency,Tov112D,inactive
same,"activity, negative = cell killing",[1]; [6],-5.75%
same,"activity, negative = cell killing","[1]; at 21.2 µM (top of the series), tumour line B",2.8%
same,"activity, negative = cell killing","[1]; at 21.2 µM (top of the series), tumour line D",-10.2%
same,"activity, negative = cell killing","[1]; at 21.3 µM (top of the series), tumour line A",-13.6%
same,Potency,astro,inactive
OC1C(O)C(O)C(O)C(O)C1O (configuration not stated),Potency,Hek293T,inactive
same,Potency,JEG-3,inactive
same,Potency,OV90,inactive
same,Potency,PA-1,inactive
same,Potency,SKOV3,inactive
same,Potency,Tov-21-G,inactive
same,Potency,Tov112D,inactive
same,"activity, negative = cell killing",[1]; [2],-13.8%
same,"activity, negative = cell killing",[1]; [3],-13.1%
same,"activity, negative = cell killing",[1]; [5],-17.2%
same,"activity, negative = cell killing",[1]; [4],-1.34%
same,Potency,astro,inactive
